For 40 compounds, growth results are on record in PubChem BioAssay (NCI).

About 83,000 compounds went through this panel and 20% of them were active in at least one assay; those are over-represented in the sample as a whole.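 Testing used 96-well plates and a 48-hour single-concentration exposure. Example: -40 means 40% of the starting cells died.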 Calls of active or inactive are those of the source.

The test deals with NCI-H522 lung. Kind of test: NCI-60 one-dose screen, 48 h (100 = growth as untreated, 0 = no growth, -100 = all killed). Conditions: 10 µM unless noted. The procedure:
Growth inhibition of the NCI-H522 human Non-Small Cell Lung tumor cell line is measured as a screen for anti-cancer activity. Cells are grown in 96 well plates and exposed to the test compound for 48 hours. Compounds are tested at a single concentration, which is 10^-5 M for most compounds. The reported endpoint is percent growth (GI% or GIPRCNT), where numbers from 0 - 100% represent growth inhibition, and numbers from -100% - 0 represent cell death. For example, a value of 40 represents 60% growth inhibition. A value of 0 means no net growth occurred over the course of the experiment. A value of -40 indicates 40% of cells at the beginning of the experiment died by the end of the experiment. A value of -100 means all cells are dead at the end of the experiment.
NCI-60 Human Tumor Cell Lines Screen was performed using the standard one-dose NCI protocol, which is described in more detail at https://dtp.cancer.gov/discovery_development/nci-60/default.htm.
Compounds with GIPRCNT values below 10 were considered active. Activity score was based on GIPRCNT using the following formula: […]
Score is 0 for GIPRCNT values of 100 or above, 50 for GIPRCNT values of 0, and 100 for GIPRCNT values of -100.
Regarding `CCNCc1ccncc1`, the growth was 91% (inactive).

Take `CC(=O)Nc1nc(C(=O)N2N=C(C)/C(=C/c3cccs3)C2=O)cs1`: the growth was 86.6% (inactive).

Turning to `CN1C(=O)[C@H]2c3c1cccc3[C@@]13NC(=O)O[C@H]1[C@H](CCC3(C)C)C2(C)C`, the growth is 92.6% (inactive).

Consider `COc1cc2c(cc1OC)C1(C)N(CC2)C(=O)OC1(C)C` (stereo not given), for which the growth was 100% (inactive).

Consider `COc1cc(/C=C2\CCCC3=C2N=C2SC(C)=NN2C3c2cc(OC)c(OC)c(OC)c2)cc(OC)c1OC` (stereo not given), for which the growth was 81% (inactive).

As for `O=S(=O)(NCCCNc1cc(-c2cn(-c3ccccc3)nc2-c2cccc(O)c2)ccn1)c1cccc(F)c1`, the growth is 44.4% (inactive).

Regarding `O=C1c2ccccc2C(=O)c2c(N=Nc3sc(=O)[nH]c3S)cccc21`, the growth was 83.1% (inactive).

Consider `CCN1C(=O)/C(=c2\sc3n(c2=O)C2C(NN=3)N(CC)C(=S)N2CC)c2ccccc21` (stereo not given), for which the growth was 91.9% (inactive).

For the compound `COc1cc(Cn2c(SCCC(=O)Nc3ccc(F)cc3)nc3ccccc3c2=O)cc(OC)c1OC`, the growth was 53.8% (inactive).

For the compound `OC1CC2c3ccccc3C1c1ccccc12` (stereo not given), the growth was 102% (inactive).

As to `O=C1NCC(c2cc3ccccc3[nH]c2=O)Nc2ccccc21` (stereo not given), the growth is 88.6% (inactive).

As for `COc1cccc(-c2nc3sccn3c2-c2ccnc(NCCCNS(=O)(=O)c3ccc(F)cc3)n2)c1`, the growth is 14% (inactive).

Turning to `CC/C=C\C/C=C\C[C@H](O)C/C=C1/C(=O)C=C[C@H]1C/C=C\CCC(=O)OC`, the growth is -30.8% [8.25 µM] (active).

As to `Cc1c(C2=NNC(c3ccc4c(c3)OCO4)C2)[n+]([O-])c2ccccc2[n+]1[O-]` (stereo not given), the growth was 95.9% (inactive).

As for `O=c1oc2cc(OS(=O)(=O)c3ccc(F)cc3)ccc2c2c1CCCCC2`, the growth was 49.8% (inactive).

Regarding `CCNC(=O)CCCCC(=O)c1c(C)[nH]c(/C=C2\N=C(c3ccc[nH]3)C=C2OC)c1C`, the growth was -91.7% (active).

For the compound `COc1cc(C2C=C(C)N=C3SC=CN32)cc(OC)c1OC` (stereo not given), the growth was 97.2% (inactive).

Take `CCOC(=O)[C@H](CSSc1ncnc2cc[nH]c12)NC(=O)[C@@H](C)c1ccc2cc(OC)ccc2c1`: the growth was 11.3% (inactive).

Regarding `C/C(=N\NC(=O)CC#N)c1cc2cc(Cl)ccc2o1`, the growth was 84.4% (inactive).

`O=[N+]([O-])c1cccc(-c2cc(-c3cc(Br)ccc3O)[nH]n2)c1`: the growth was 15.1% (inactive).

For the compound `CCOC(=O)CC(C#N)(CC(=O)OCC)C(=O)OCC`, the growth was 114% (inactive).

Consider `COc1ccc(-n2cnc3c(sc4ncc(Cl)cc43)c2=O)cc1`, for which the growth is 93.3% (inactive).

As for `O=C(CNC1CCCCC1)Nc1ccc(-c2nc3ccccc3s2)cc1`, the growth is 95.5% (inactive).

For the compound `Cc1cccc(NC(=O)c2sc3nc4c(cc3c2N)CCCC4)c1`, the growth is 24.5% (inactive).

Take `CCCC(C(=O)OCC)C(C)OC(=O)OCC` (stereo not given): the growth is 86.1% (inactive).

Take `O=C(NNC(=S)Nc1ccccc1)c1ccccn1`: the growth was 69% (inactive).

`COc1cc(-c2csc(NC(=O)c3cc(C(F)(F)F)cc(C(F)(F)F)c3)n2)cc(OC)c1OC`: the growth was 3.92% (active).

Turning to `CCSc1nnc(Nc2ccc(C(C)C)cc2)s1`, the growth was 87.2% (inactive).

For the compound `C/C(=C\c1csc(C)n1)[C@@H]1C[C@@H]2O[C@]2(C)CCC[C@H](C)[C@H](O)[C@@H](C)C(=O)C(C)(C)[C@@H](O)CC(=O)N1`, the growth is -81.4% (active).

Turning to `COC1=CC(c2ccc[nH]2)=N/C1=C\c1[nH]c(C)c(C(=O)CCCCC(=O)Nc2ccccc2)c1C`, the growth is -45.3% (active).

Take `Cc1nc2sccn2c1-c1csc(Nc2ccccc2Cl)n1`: the growth is 41.9% (inactive).

For the compound `CC(C)(C)c1ccc(S(=O)(=O)Oc2ccc3c4c(c(=O)oc3c2)CCCCC4)cc1`, the growth was -14.1% (active).

Take `COc1cc(-c2nc(-c3nc4ccccc4[nH]3)cc3c2[nH]c2ccccc23)cc(OC)c1OC`: the growth is 57.2% (inactive).

In the case of `COc1ncc(-c2ccc3ncnc(Nc4cccc(Cl)c4)c3c2)cc1NS(=O)(=O)C1CC1`, the growth is 12.2% (inactive).

As for `CCCCC[C@@H]1Cc2cc(O)c(C(=O)O)c3c2[C@H](C[C@@]2(CCCO2)O3)O1`, the growth was 89.7% (inactive).

Turning to `O=C(CN1CCOCC1)Nc1ccc(-c2nc3ccccc3s2)cc1`, the growth is 94.5% (inactive).

Consider `C=C1C(=O)O[C@H]2[C@H]1CC/C(COC(=O)NCCc1ccc(OC)cc1)=C\CC[C@@]1(C)O[C@@H]21`, for which the growth is -64.6% (active).

Consider `Nc1c(C(=O)Nc2cccc(C(F)(F)F)c2)sc2nc3c(cc12)C(O)CCC3` (stereo not given), for which the growth is 19.3% (inactive).

As to `O=C(O)c1ccc(-n2c(=O)c3ccccc3c3ccccc3c2=O)cc1`, the growth is 94.9% (inactive).

As for `Cc1ccc(-c2csc3nc(C)c(CCCl)c(=O)n23)cc1`, the growth was 88.8% (inactive).
